Screening data deposited in PubChem BioAssay by National Center for Advancing Translational Sciences (NCATS).
Compounds with a hit are over-represented: about 4.7% of the library has one in this group of screens.
TRHR agonist: TRH receptor (human) agonism; P34981; TRHR cells, calcium flux fluo-8, FDSS agonist mode; activation, % at 2 µM; 0.18% of 360,000 active; AID 493084
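Read-out: compound-evoked intracellular calcium rise in TRHR cells, fluo-8 dye, kinetic FDSS fluorescence at 1 s/cycle following a 10-cycle baseline. Cells cultured overnight before dye loading (30 min–1.5 h, RT).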
TRHR PAM: allosteric enhancers of human TRH receptor. P34981. TRHR cells, fluo-8 calcium fluorescence, EC20 TRH enhancement. enhancement, % at 2 µM. 0.66% of 360,000 active; in the data active = enhancement above about 30%
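Enhancer read-out: after compound pinning and an initial kinetic agonist-mode read, an EC20 of TRH (10 nM final) was injected and fluo-8 calcium signal (Ex 480/Em 530) followed at 1 s/cycle for 100 cycles in TRHR-expressing cells.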
D1 potentiator: enhances dopamine response at the human D1 receptor; HEK293 TREx D1 cells, calcium flux, dopamine EC20 potentiation; potentiation, % at 10 µM; 0.036% of 360,000 active; AID 504651; in the data active = potentiation above about 30%
Target sequence (P21728 whole entry, looked up): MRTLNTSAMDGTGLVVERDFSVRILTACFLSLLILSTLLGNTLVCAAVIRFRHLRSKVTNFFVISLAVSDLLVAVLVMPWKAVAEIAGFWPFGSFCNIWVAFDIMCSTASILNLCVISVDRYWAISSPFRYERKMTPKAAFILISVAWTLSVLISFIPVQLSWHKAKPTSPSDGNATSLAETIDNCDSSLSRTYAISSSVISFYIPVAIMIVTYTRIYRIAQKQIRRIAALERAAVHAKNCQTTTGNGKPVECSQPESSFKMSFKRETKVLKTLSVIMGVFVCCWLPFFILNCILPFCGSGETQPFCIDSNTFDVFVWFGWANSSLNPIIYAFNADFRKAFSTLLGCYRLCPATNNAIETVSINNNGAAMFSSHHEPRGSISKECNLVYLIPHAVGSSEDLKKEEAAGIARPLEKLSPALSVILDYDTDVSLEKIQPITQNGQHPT
D1 antagonist: antagonists of human D1 dopamine receptor; P21728; HEK293 TREx D1 cells, calcium flux, dopamine EC80; active compounds read low; activity change, negative = inhibition, % at 10 µM; 3.2% of 360,000 active; AID 504652; in the data active = activity change below about -30%
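Tetracycline-induced HEK293 Trex D1 cells, force-coupled to calcium, dye-loaded; compounds added and read 180 s, then EC80 dopamine added and calcium flux tracked kinetically another 180 s.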
D1 ag: human D1 receptor agonism. P21728. 1% of 360,000 active. activation, % at 2 µM. AID 504660. HEK293 T-REx D1 cells, calcium flux, agonist mode
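Agonism was scored from calcium flux recorded over 180 s (1 read/s) after pintool compound addition, following a 10-cycle baseline. Cells were inducible force-coupled HEK293 TREx D1, plated overnight at 30 C and loaded with no-wash calcium dye.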
Hits are given with their value; . = inactive; / = no result shown. Rule as the data show it, unless noted: active = activation above about 30%; inactive = the rest.

SMILES	TRHR agonist	TRHR PAM	D1 potentiator	D1 antagonist	D1 ag
CCCCC(=O)NC(=S)Nc1cc(C(=O)O)ccc1OC	.	.	.	.	.
Cc1ccc(-c2noc(CCC(=O)NCCN3CCN(Cc4ccccc4)CC3)n2)cc1	.	.	.	.	.
Nc1c(C(=O)Nc2ccccc2)nnn1Cc1ccc(F)cc1Cl	.	.	.	-31.4	88.2
COc1cc(-c2cc(C(=O)O)c3c(OC)c(OC)c(OC)cc3n2)ccc1O	.	.	.	-50	.
CCOc1ccc(-c2oc3ccc(C)cc3c(=O)c2O)cc1	.	.	.	.	37
Cc1cc(C)n(CCNC(=O)c2cc(COc3c(F)cccc3F)on2)n1	.	.	.	.	.
CCC(=O)c1ccc(OCC(=O)NC2CCCC2)cc1	.	.	.	.	.
CNC(=S)N(CCc1c(C)[nH]c2ccc(F)cc12)Cc1ccco1	.	.	.	.	.
Cc1cc(C(=O)NCc2cccc(Br)c2)c2c(C)nn(-c3ccccc3)c2n1	.	.	.	.	.
Nc1cccc(-c2nc3ccc(C(=O)c4ccccc4)cc3[nH]2)c1	.	.	.	-31	.
Cc1cccc(C)c1N/C=C/c1onc(C)c1[N+](=O)[O-]	.	.	.	.	.
O=C(O)CC1S/C(=N/N=C/C2CC=CCC2)NC1=O (configuration not stated)	.	.	.	-35	.
CCC(C)(C)NC(=O)C(c1ccc(OC)cc1)N(Cc1cccs1)C(=O)CCC(=O)Nc1cc(C)on1 (configuration not stated)	.	.	.	-35	.
Cc1c2cnn(-c3ccccc3)c(=O)c2c(C)n1CC(=O)N1CCN(c2ccc(F)cc2)CC1	.	.	.	.	.
Cc1ccc2c(=O)cc(C(=O)N(Cc3ccc(C(C)(C)C)cc3)C3CCS(=O)(=O)C3)oc2c1 (configuration not stated)	.	.	.	-75	.
Cc1cccc(S(=O)(=O)N2CCN(Cc3ccc4c(c3)OCO4)CC2)c1	.	.	.	-34	.
Cc1ccc(/C=N/NC(=O)c2nnn(-c3nonc3N)c2CN(C)C)o1	.	32	.	.	.
COc1ccc(N2C(=O)CN=C2Nc2nc(C)cc(C)n2)cc1	.	.	.	.	.
Fc1cccc(CCN2CCNC[C@H]2Cc2cccc3ccccc23)c1	.	.	.	.	40.4
CCCOc1ccccc1N/C(N)=N/c1nc(C)cc(C)n1	.	.	.	-59	.
O=C(Cn1c(=O)oc2ccccc21)Nc1ccc2c(c1)OCCO2	.	.	.	.	.
COc1cccc(CNC(=O)c2ccc(NC(=O)N3CCCCc4ccccc43)cc2)c1OC	.	.	.	-59	.
CCN(c1ccccc1)S(=O)(=O)c1ccc(NC(=O)c2nc(S(C)(=O)=O)ncc2Cl)cc1	.	.	.	-34	.
Cc1cccc(OCC(=O)Nc2ccc3nc(C)sc3c2)c1	.	.	.	-33	.
O=C(NC1CCN(Cc2ccccc2)CC1)c1ccccc1OCc1ccccc1Cl	.	.	.	-38	.
SMILES	TRHR agonist	TRHR PAM	D1 potentiator	D1 antagonist	D1 ag
COc1ccc(C2CC(=O)NC(NC(=O)c3ccc(Br)cc3)=N2)c(OC)c1OC (configuration not stated)	.	.	.	.	.
Cn1c(=O)oc2cc(S(=O)(=O)NCc3ccc(Cl)cc3)ccc21	.	.	.	-37	.
COc1ccc(-c2noc(CCC(=O)NCc3ccco3)n2)cc1	.	.	.	-37	.
O=[N+]([O-])c1ccc(-c2nc(-c3cccs3)c(-c3cccs3)[nH]2)cc1	.	.	.	.	37.8
CC(=O)CCC(=O)NC1CCCc2c1cnn2-c1ccc(C(C)(C)C)cc1 (configuration not stated)	.	.	.	-37.4	.
COc1cccc(CNC(=O)c2cc(C)nc3c2c(C)nn3-c2cccc(F)c2)c1	.	.	.	.	33
O=C(NC1CCCCC1)N(Cc1nc2ccccc2c(=O)[nH]1)C1CCCCC1	.	.	.	.	.
O=C(Nc1c2c(nn1-c1ccc(F)cc1)CS(=O)C2)c1ccc2c(c1)OCO2 (configuration not stated)	.	.	.	.	.
O=C(NCc1ccccc1)N1CCN(c2ccccc2)CC1	.	.	.	.	.
CC(NC(=O)C1CCCN(C(=O)c2ccc(Cl)cc2)C1)c1cccc(C(F)(F)F)c1 (configuration not stated)	.	.	/	-36.7	.
CCc1ccc(NC(=O)c2sc3nc(C)nc(N4CCN(c5ccccn5)CC4)c3c2C)cc1	.	.	.	-84	.
CCCCCNc1nc2c(-c3ccccc3)nnn2c2ccccc12	.	.	.	.	.
CN1C(=O)/C(=C/c2ccc(OCc3ccc(F)cc3)cc2)N(C)C1=S	.	.	.	.	.
COc1ccc(-c2nc(N3CCN(S(=O)(=O)c4ccccc4)CC3)c3ccccc3n2)cc1	.	.	.	.	.
Cc1ccc(C(=O)N2CCCCC2C(=O)O)o1 (configuration not stated)	.	.	.	.	.
CCN(c1ccccc1)c1ncnc2c1cnn2-c1ccc(OC)cc1	.	.	.	.	.
O=C(COc1ccc2ccccc2c1Br)Nc1cccnc1	.	.	.	-42	.
COc1ccc(-n2c(SCC(=O)NCc3ccc(F)cc3)nc3c([nH]c4ccccc43)c2=O)cc1	.	.	.	.	.
CCOC(=O)N1CCN(C(=O)c2c[nH]c3ccc(S(=O)(=O)N(C)c4ccccc4C)cc3c2=O)CC1	.	.	.	-33.9	.
COc1cccc(-n2c(SCc3ccccc3C)nc3c([nH]c4ccccc43)c2=O)c1	.	.	.	.	.
COc1ccc2oc(=O)c(C(=O)N3CCN(c4ccccc4)CC3)cc2c1	.	.	.	-41	.
COc1cc2c(c(OC)c1OC)-c1c(cc(OC)c(OC)c1OC)C[C@H](C)[C@H](C)C2	.	.	.	.	.
COc1cc(CNCCc2ccc(F)cc2)ccc1OCc1ccc(Cl)nc1	.	.	.	-40	92
COC(=O)c1cc(-c2ccccc2)n[nH]1	.	.	.	.	.
c1csc(-c2noc(COc3ccc4c(c3)CCCC4)n2)c1	.	.	.	-39	.
Cc1ccccc1NC(=O)c1cccc2c(=O)c3c([nH]c12)CCCC3	.	.	.	.	.
CCS(=O)(=O)N1CCC(C(=O)NCC2CCCO2)CC1 (configuration not stated)	.	.	.	-35.8	.
COc1ccccc1NC(=O)CSc1nc2c(oc3ccccc32)c(=O)n1-c1ccc(C)cc1	.	.	.	-39	.
Cc1cccc(Cc2c(C)nc3nc(SCc4ccccc4F)nn3c2C)c1	.	.	.	.	.
